The nature of assay [1]: TOX21_p53_BLA_p2_viability: Viability Assessment in the Tox21 HCT-116 p53 Agonism Beta-lactamase Assay, Phase 2 (AID 2283591).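 Further: compound exposure lasted 16 h at 37 °C; actives lower the ATP signal meaning cytotoxicity.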 In a few lines:
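HCT-116 p53-bla cells (4000/well) rested 5 h at 37C, then received compounds in DMSO (217-fold dilution) for 16 h at 37C, 5% CO2. After the CCF4 read, CellTiter-Glo was added; ATP luminescence was read after 30 min at room temperature.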

For assay [2], the target named is Cellular tumor antigen p53 (Homo sapiens) (UniProt P04637). As to the kind of experiment: TOX21_p53_BLA_p2_ratio: Tox21 HCT-116 p53 Agonism Beta-lactamase Assay, Ratio, Phase 2 (AID 2283592). An outline of the steps:
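Human colon HCT116 cells with an inducible p53 beta-lactamase reporter are exposed to test chemicals for 16 h at 37C. Reporter induction is read as the 460/530 nm emission ratio after CCF4-AM loading, normalized to DMSO.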

Assay [3] shares this target. The experiment in a line: TOX21_p53_BLA_p3_ratio: Tox21 HCT-116 p53 Agonism Beta-lactamase Assay, Ratio, Phase 3 (AID 2283596). An outline of the steps: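 HCT116 p53-bla cells (4000/well) given compound in DMSO (217-fold dilution) after 5 h, incubated 16 h at 37C. CCF4-AM substrate 2 h at room temperature; 460/530 nm emission ratio, gain fitted against DMSO.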
Assay [4] shares this target. The experiment in a line: TOX21_p53_BLA_p5_ratio: Tox21 HCT-116 p53 Agonism Beta-lactamase Assay, Ratio, Phase 5 (AID 2283599). An outline of the steps: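 HCT-116 cells carrying a p53-inducible beta-lactamase reporter were seeded at 4000 cells/well and dosed after 5 h with compound in DMSO (217-fold dilution). After 16 h at 37C, CCF4-AM substrate was added for 2 h, and the 460/530 nm emission ratio was scored as gain-of-signal versus DMSO.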

The nature of assay [5]: TOX21_p53_BLA_p5_viability: Viability Assessment in the Tox21 HCT-116 p53 Agonism Beta-lactamase Assay, Phase 5 (AID 2283600). An outline of the steps:
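Seeded cells (4000/well) settle 5 h before compound addition. Plates then incubate 16 h at 37C, receive FRET substrate for 2 h, and finally CellTiter-Glo, with luminescence measured after a 30 min room-temperature incubation.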

Assay [6] addresses Cellular tumor antigen p53 (Homo sapiens) (UniProt P04637). As to the kind of experiment: TOX21_p53_BLA_p4_ratio: Tox21 HCT-116 p53 Agonism Beta-lactamase Assay, Ratio, Phase 4 (AID 2283601). An outline of the steps: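 HCT116 cells carrying an inducible beta-lactamase reporter were plated at 4000 cells/well, rested 5 h, then exposed to compounds in DMSO (217-fold dilution) for 16 h at 37C. CCF4-AM substrate was loaded 2 h at room temperature; 460/530 nm emission ratio scored gain-of-signal versus DMSO.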

A short description of assay [7]: TOX21_p53_BLA_p4_viability: Viability Assessment in the Tox21 HCT-116 p53 Agonism Beta-lactamase Assay, Phase 4 (AID 2283597).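 Further: hits lower the luminescence signal meaning cytotoxicity.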 In a few lines: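 Luminescent ATP readout (CellTiter-Glo, 30 min, room temperature) in the same wells as the p53 bla ratio. HCT116 cells were treated for 16 h at 37C with DMSO-dissolved compounds.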
Assay [8] is described as follows: TOX21_p53_BLA_p3_viability: Viability Assessment in the Tox21 HCT-116 p53 Agonism Beta-lactamase Assay, Phase 3 (AID 2283593). An outline of the steps:
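HCT-116 cells (4000/well) rested 5 h at 37C, then got DMSO compounds by pin tool (217-fold dilution) for 16 h at 37C, 5% CO2. After the bla read, CellTiter-Glo was added and luminescence read at 30 min, room temperature.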

Assay [9] has as its target PGR (gene 5241) (UniProt P06401). As to the kind of experiment: TOX21_PR_BLA_Followup_Antagonist_ratio: Tox21 HEK293 Progesterone Receptor (PR) Antagonism Beta-lactamase Follow-Up Assay, Ratio (AID 2283934). An outline of the steps: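 PR-UAS-bla HEK293T cells, 3,000/well in 2% charcoal-stripped FBS, given compound plus 1nM R5020 agonist for 16 hr at 37C. Beta-lactamase FRET substrate 2 hours, ratio cleaved/uncleaved fluorescence; viability by CellTiter-Glo in same wells.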

Assay [10] in a line: TOX21_PR_BLA_Followup_Agonist_viability: Viability Assessment in the Tox21 HEK293 Progesterone Receptor (PR) Agonism Beta-lactamase Follow-Up Assay (AID 2283935).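 Further: signal loss means lower viability so actives are cytotoxic.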 In a few lines: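 PR-UAS-bla HEK293T cells in 2% charcoal-stripped FBS medium, plated 6 hr before compound addition, exposed 16 hr at 37C. Viability read by CellTiter-Glo ATP luminescence after 30 min at room temperature, in the same wells as the beta-lactamase readout.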

Assay [11] can be described thus: TOX21_PR_BLA_Followup_Antagonist_viability: Viability Assessment in the Tox21 HEK293 Progesterone Receptor (PR) Antagonism Beta-lactamase Follow-Up Assay (AID 2283936).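 Further: hits lower the luminescence signal meaning cytotoxicity.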 An outline of the steps: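 PR-UAS-bla HEK293T cells (3,000/well, 2% charcoal-stripped FBS) given compound plus R5020 agonist, 16 h at 37C. CellTiter-Glo added after bla read, 30 min at room temperature; luminescence loss indicates cytotoxicity.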

Assay [12] has as its target PGR (gene 5241) (UniProt P06401). The experiment in a line: TOX21_PR_LUC_Followup_Antagonist: Tox21 HEK293 Progesterone Receptor (PR) Antagonism Luciferase Follow-Up Assay (AID 2283938).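 Further: curve fitted upward as signal gain over DMSO baseline despite antagonist label.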 In a few lines: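 Luciferase reporter in HEK293-PR-A-luc cells: 16 h compound treatment at 37C, ONE-Glo luminescence detection, DMSO as negative control and baseline.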
Assay [13] can be described thus: TOX21_PR_LUC_Followup_Antagonist_viability: Viability Assessment in the Tox21 HEK293 Progesterone Receptor (PR) Antagonism Luciferase Follow-Up Assay (AID 2283940). In a few lines: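 HEK293-PR-A-luc cells kept in charcoal-stripped FBS medium were plated 5 h before compound addition, then exposed 16 h at 37C; viability read as cellular ATP by luciferase luminescence, loss of signal indicating cytotoxicity.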

Where “and” joins values, the source holds several entries; their conditions need not be identical. Equal values may be shown once. Inconclusive results are not listed. Some compounds were tested as several samples or in several runs, with calls that do not always agree. Calls of active or inactive are those of the source. How the source made its calls: active means hit-call score of the fitted dose curve at least 0.9, where 1 is the maximum; inconclusive means response in the unintended direction; inactive means score below 0.9.

Usually AC50 stands for the midpoint of the concentration-response curve, whichever way the signal moves.

Cellular tumor antigen p53 (Homo sapiens), sequence (P04637 whole entry, looked up): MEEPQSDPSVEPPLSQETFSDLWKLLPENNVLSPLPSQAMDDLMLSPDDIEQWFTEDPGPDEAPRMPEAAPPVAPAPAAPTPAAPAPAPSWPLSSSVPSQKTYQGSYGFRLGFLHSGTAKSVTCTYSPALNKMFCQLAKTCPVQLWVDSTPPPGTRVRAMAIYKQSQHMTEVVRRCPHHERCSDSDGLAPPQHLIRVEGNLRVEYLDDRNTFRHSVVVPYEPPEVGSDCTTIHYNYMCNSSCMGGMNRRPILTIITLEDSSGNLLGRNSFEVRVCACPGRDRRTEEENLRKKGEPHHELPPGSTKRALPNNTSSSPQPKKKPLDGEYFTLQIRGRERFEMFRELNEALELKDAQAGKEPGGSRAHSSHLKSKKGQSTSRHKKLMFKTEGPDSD
PGR (gene 5241), sequence (P06401 whole entry, looked up): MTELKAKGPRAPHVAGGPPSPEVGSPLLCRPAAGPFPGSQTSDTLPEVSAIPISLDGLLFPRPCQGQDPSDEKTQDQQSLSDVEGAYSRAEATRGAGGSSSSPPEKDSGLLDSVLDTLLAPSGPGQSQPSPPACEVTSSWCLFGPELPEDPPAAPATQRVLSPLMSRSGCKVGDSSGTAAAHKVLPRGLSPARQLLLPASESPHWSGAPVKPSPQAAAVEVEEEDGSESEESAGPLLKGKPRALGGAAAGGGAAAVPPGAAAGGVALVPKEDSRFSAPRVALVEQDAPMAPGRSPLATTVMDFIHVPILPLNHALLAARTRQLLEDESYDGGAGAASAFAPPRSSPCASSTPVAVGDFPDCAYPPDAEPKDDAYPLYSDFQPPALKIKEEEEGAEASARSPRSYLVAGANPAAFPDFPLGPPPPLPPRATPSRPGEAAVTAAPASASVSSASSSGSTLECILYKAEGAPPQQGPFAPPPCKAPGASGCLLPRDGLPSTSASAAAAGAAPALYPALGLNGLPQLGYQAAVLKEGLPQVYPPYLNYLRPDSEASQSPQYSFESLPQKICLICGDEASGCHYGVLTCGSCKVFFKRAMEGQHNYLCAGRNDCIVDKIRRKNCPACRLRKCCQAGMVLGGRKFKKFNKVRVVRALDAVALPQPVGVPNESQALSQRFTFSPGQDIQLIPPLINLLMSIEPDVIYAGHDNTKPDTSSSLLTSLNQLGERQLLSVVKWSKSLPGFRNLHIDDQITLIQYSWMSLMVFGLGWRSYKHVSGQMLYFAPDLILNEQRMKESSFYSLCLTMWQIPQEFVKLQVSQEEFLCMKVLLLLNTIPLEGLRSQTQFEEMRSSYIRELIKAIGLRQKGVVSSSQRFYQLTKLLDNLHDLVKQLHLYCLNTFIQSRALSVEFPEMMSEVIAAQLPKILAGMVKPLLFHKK

In the case of `C[C@]12C=CC(=O)C=C1CC[C@@H]1[C@@H]2CC[C@]2(C)OC(=O)CC[C@@H]12`, the result in assay [1], in assay [2], in assay [3], in assay [4], in [5] and in assay [6] was inactive.

Regarding `Clc1ccc2c(c1)C(c1ccccc1)=NCc1nncn1-2`, the result in assay [1], in assay [2], in [3], in assay [5] and in [6] was inactive.

Regarding `CCN(CC)Cc1nccn1-c1ccc([N+](=O)[O-])cc1C(=O)c1ccccc1Cl`, the compound was classed as inactive in [1], in assay [2], in assay [7], in assay [4] and in assay [5].

Regarding `NC1=NC(=O)C(c2ccccc2)O1` (configuration not stated), the compound was called inactive in [1], in assay [2], in assay [3], in assay [5] and in [6].

As to `[2H]C([2H])([2H])[C@H](N)Cc1ccccc1`, the compound was classed as inactive in [1], in assay [2], in [3] and in [5].

Turning to `C#C[C@]1(O)C=C[C@H]2[C@@H]3CCC4=CC(=O)CC[C@@H]4[C@H]3CC[C@@]21CC`, the compound was called inactive in [1], in [2], in [3], in assay [7], in assay [4] and in [6].

Take `NP(N)(=O)NC(=O)c1ccc(F)cc1`: the call in assay [1], in assay [2], in [7], in [4] and in assay [5] was inactive.

Take `c1ccc(OCC2CO2)cc1` (configuration not stated): the outcome in [1], in [2], in [3], in assay [7], in assay [5] and in assay [6] was inactive.

With `CN1CCN(C(=O)O[C@H]2c3nccnc3C(=O)N2c2ccc(Cl)cn2)CC1`, the compound was classed as inactive in assay [1], in assay [2], in assay [3], in assay [7], in [5] and in assay [6].

Take `CCC1(c2ccccc2)C(=O)NC(=O)N(C)C1=O` (configuration not stated): the call in [1], in [2], in assay [3] and in assay [5] was inactive.

As to `CCOP(=S)(OCC)Oc1ncn(-c2ccccc2)n1`, the compound was classed as inactive in assay [1], in [2], in assay [3], in assay [7], in [5] and in assay [6].

With `CC[C@@H](CO)NC(=O)[C@@H]1C=C2c3cccc4[nH]cc(c34)C[C@H]2N(C)C1`, the result in assay [1], in assay [2], in assay [3], in [7] and in assay [5] was inactive.

With `CN(C)c1ccc(N(C)C)cc1`, the compound was classed as inactive in assay [1], in assay [2], in [3], in [7], in assay [4] and in assay [6].

Take `CNP(=O)(OC)Oc1ccc(C(C)(C)C)cc1Cl` (configuration not stated): the outcome in [1], in assay [2], in assay [3], in assay [4], in assay [5] and in [6] was inactive.

Consider `CC(Cc1ccccc1)NCCn1cnc2c1c(=O)n(C)c(=O)n2C` (configuration not stated), for which the result in [1], in assay [2], in assay [3], in assay [4], in assay [5] and in assay [6] was inactive.

Consider `O=C(O)/C=C/C(=O)O`, for which the result in [1], in assay [2], in [4], in assay [5] and in assay [6] was inactive.

For `O=[N+]([O-])c1ccc(CBr)cc1`, the compound was called inactive in assay [1], in assay [8] and in assay [7]. Moreover, the AC50 in assay [3] is 94.3 µM (active).

Turning to `CC1=C2[C@H]3OC(=O)[C@@H](C)[C@@H]3CC[C@@]2(C)C=CC1=O`, the result in assay [1], in [2], in assay [7], in [4], in assay [5] and in assay [6] was inactive.

Consider `O=[N+]([O-])c1cccc(O)c1`, for which the result in assay [1], in assay [2], in assay [7], in assay [4] and in assay [5] was inactive.

As to `ClCc1ccc(Cl)cc1Cl`, the call in [1], in [2], in assay [4] and in assay [5] was inactive.

For the compound `CC(Cl)Cl`, the compound was classed as inactive in [1], in [2] and in assay [6].

As for `C[C@@H]1[C@@H]2Cc3ccc(O)cc3[C@@]1(C)CCN2CC1CC1`, the outcome in assay [1], in [2], in assay [5] and in [6] was inactive.

As to `c1ccc2c(c1)CCNC2`, the call in assay [1], in assay [2], in assay [7], in [5] and in assay [6] was inactive.

For `ClCC1CO1` (configuration not stated), the call in [1], in assay [2], in assay [7], in assay [4], in assay [5] and in assay [6] was inactive.

Consider `CCSC(=O)Cl`, for which the compound was called inactive in assay [1], in assay [2], in [7], in assay [4], in assay [5] and in assay [6].

As for `COc1ccc2c(C(=O)c3ccc(Cl)cc3)c(C)n(CC(=O)O)c2c1`, the compound was called inactive in assay [1], in [2], in assay [7], in [4] and in [6].

On to `C[C@]12C/C(=C/O)C(=O)C[C@@H]1CC[C@@H]1[C@@H]2CC[C@@]2(C)[C@H]1CC[C@]2(C)O`, for which the compound was classed as inactive (in [1]; in [8]; in assay [4]; in assay [5]; in the assay with PGR (gene 5241) [9]; in [10]). In addition, the result (in assay [11]; in the assay with PGR (gene 5241) [12]; in [13]) was inactive. Besides, the AC50 in [8] was 66.6 µM (active); in assay [7], 52.8 µM (active) and 34.6 µM (active); in assay [5], 71.4 µM (active).

Turning to `CON(C)C(=O)Nc1ccc(Br)cc1`, the call in assay [1], in assay [2], in assay [7] and in assay [6] was inactive.

Consider `O=S1(=O)OCCO1`, for which the outcome in assay [1], in assay [2], in assay [7], in [4], in assay [5] and in assay [6] was inactive.

Turning to `CCN1C[C@]2(COC)[C@H](O)C[C@H](OC)[C@@]34[C@@H]5C[C@@]6(O)[C@H](OC(=O)c7ccccc7)[C@@H]5[C@@](OC(C)=O)([C@@H]([C@H](OC)[C@H]23)[C@@H]14)[C@@H](O)[C@@H]6OC`, the compound was classed as inactive in assay [1], in assay [2], in assay [7], in assay [4], in assay [5] and in assay [6].

With `Cc1ccc2c(C)cccc2c1`, the compound was classed as inactive in assay [1], in assay [2], in assay [7], in [4], in assay [5] and in [6].

Take `CCC(=O)OC1(c2ccccc2)CCN(C)CC1`: the result in [1], in [2], in [4] and in assay [5] was inactive.

For the origin of these results see PubChem BioAssay (EPA / NIEHS).
